Results: PubChem BioAssay (NCATS)
Results filed as inconclusive are left out. Values without a mark were called inactive. Active and inactive are the calls of the source. Calls come from the whole dose curve; as a rule, active = well fitted curve in the direction sought with a large enough effect; inconclusive = small, poorly fitted or top-dose-only effect, or another doubt; inactive = no such curve, though single readings can be large; an effect the other way counts as inactive or inconclusive.

Tests used:
[1] = target: Aldehyde dehydrogenase, mitochondrial (Homo sapiens) (UniProt P05091); assay: qHTS for Inhibitors of the Aldehyde Dehydrogenase Family (ALDH2) Primary screen (AID 2061308);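 note: plate controls were vehicle for no effect and reference inhibitor for full effect; nearly all actives have a fitted effect of over 55% in size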
[2] = target: Retinaldehyde dehydrogenase 3 (Homo sapiens) (UniProt P47895); assay: qHTS for Inhibitors of the Aldehyde Dehydrogenase Family (ALDH1A3) Primary screen (AID 2061315);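 note: plate controls were DMSO vehicle for no effect and reference inhibitor for full effect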
[3] = BET inhibitor-based combinations targeting novel dependencies in MECOM-rearranged (r) AML: SET-2 cell line (AID 2202231); settings: SET-2 AML cells viability, CellTiter-Glo luminescence, 48 h; viability: active compounds read low, concentration not given here; note: nearly all actives have a fitted effect of over 35% in size; note: potency is the fitted concentration of half-maximal effect;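 for viability: plate controls were DMSO treated cells for no effect and wells without cells for full effect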
Procedure, shortened: (§1)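 AML cell lines seeded at 500 cells/well, treated with 11-point dose curves for 48 h. Viability by CellTiter-Glo luminescence, normalised to DMSO and empty wells; activity expressed as AUC and per-cell-line Z-transformed AUC.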

[4] = BET inhibitor-based combinations targeting novel dependencies in MECOM-rearranged (r) AML: OCI-AML3 cell line (AID 2202232); settings: Potency: OCI-AML3 viability; note: nearly all actives have a fitted effect of over 35% in size; note: potency is the fitted concentration of half-maximal effect
Procedure, shortened: as §1

[5] = BET inhibitor-based combinations targeting novel dependencies in MECOM-rearranged (r) AML: MV-4-11 cell line (AID 2202233); note: nearly all actives have a fitted effect of over 45% in size; note: potency is the fitted concentration of half-maximal effect
Procedure, shortened: (§2)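 Cells at 500/well were exposed for 48 hr to MIPE v5.0 drugs as 11-point dose curves. Viability was read by CellTiter-Glo luminescence and normalized to DMSO and empty-well controls. Activity was expressed as AUC and per-cell-line Z-AUC.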

[6] = BET inhibitor-based combinations targeting novel dependencies in MECOM-rearranged (r) AML: UCSD-AML1 cell line (AID 2202235); note: nearly all actives have a fitted effect of over 40% in size; note: potency is the fitted concentration of half-maximal effect
Procedure, shortened: as §2

[7] = BET inhibitor-based combinations targeting novel dependencies in MECOM-rearranged (r) AML: AML-191 cell line (AID 2202236; note: nearly all actives have a fitted effect of over 35% in size; note: potency is the fitted concentration of half-maximal effect)
Procedure, shortened: as §1

[8] = BET inhibitor-based combinations targeting novel dependencies in MECOM-rearranged (r) AML: AML-194 cell line (AID 2202237; note: nearly all actives have a fitted effect of over 40% in size; note: potency is the fitted concentration of half-maximal effect)
Procedure, shortened: as §1

[9] = target: Aldehyde dehydrogenase 1A1 (Homo sapiens) (UniProt P00352); assay: qHTS for Inhibitors of the Aldehyde Dehydrogenase Family (ALDH1A1) Confirmatory screens (AID 2061316); note: potency is the fitted concentration of half-maximal effect; nearly all actives have a fitted effect of over 65% in size
[10] = BET inhibitor-based combinations targeting novel dependencies in MECOM-rearranged (r) AML: HNT-34 cell line (AID 2202234); note: nearly all actives have a fitted effect of over 35% in size; note: potency is the fitted concentration of half-maximal effect
Procedure, shortened: as §2

| Compound | Potency [1] | Potency [2] | Potency [3] | Potency [4] | Potency [5] | Potency [6] | Potency [7] | Potency [8] | Potency [9] | Potency [10] | viability [3] |
| --- | --- | --- | --- | --- | --- | --- | --- | --- | --- | --- | --- |
| C[C@H]1[C@H](O)O[C@@H]2O[C@@]3(C)CC[C@H]4[C@H](C)CC[C@@H]1[C@@]24OO3 | inactive | inactive | 1.32 µM (active) | 1.18 µM (active) | 0.662 µM (active) | 3.32 µM (active) | 2.95 µM (active) | 4.68 µM (active) |  |  |  |
| Cc1ccc(CNc2ccccc2C(=O)Nc2nc(-c3ccccc3)cs2)cc1 | inactive | inactive |  |  |  |  |  |  | 22.5 µM (active) |  |  |
| Cc1cc(C(=O)Nc2cc(Nc3ccc4c(/C=C/c5ccccn5)n[nH]c4c3)ccc2F)n(C)n1 | inactive | inactive | 18.6 µM (active) | 18.6 µM (active) | 16.6 µM (active) | 6.61 µM (active) | 16.6 µM (active) |  |  | 7.42 µM (active) |  |
| CCCNC(=O)[C@H]1O[C@@H]1C(=O)N[C@H](C(=O)N1CCC[C@H]1C(=O)OC)C(C)CC (stereo not given in full) | inactive | inactive | 26.3 µM (active) | 2.09 µM (active) | 8.33 µM (active) |  |  | 10.5 µM (active) |  | 23.5 µM (active) |  |
| COC(=O)N[C@@H](C)CNc1nccc(-c2cn(C(C)C)nc2-c2cc(Cl)cc(NS(C)(=O)=O)c2F)n1 | inactive | inactive | 2.63 µM (active) | 1.66 µM (active) | 2.35 µM (active) | 2.63 µM (active) | 1.66 µM (active) | 2.09 µM (active) |  | 0.833 µM (active) |  |
| COCCNCc1ccc(-c2cc3nccc(Oc4ccc(NC(=S)NC(=O)Cc5ccc(F)cc5)cc4F)c3s2)nc1 | inactive | inactive | 4.68 µM (active) | 2.63 µM (active) | 0.132 µM (active) | 2.95 µM (active) | 2.35 µM (active) | 2.63 µM (active) |  |  |  |
| O=C(O)C1(Cc2cccc(Nc3nccs3)n2)CCC(Oc2cccc(Cl)c2F)CC1 (stereo not given) | inactive | inactive | 1.66 µM (active) | 0.662 µM (active) | 1.32 µM (active) |  |  |  |  | 0.468 µM (active) |  |
| Cc1ccc(C(=O)Nc2ccc(CN3CCN(C)CC3)c(C(F)(F)F)c2)cc1C#Cc1cnc2[nH]ncc2c1 | inactive | inactive | 4.17 µM (active) | 0.934 µM (active) | 0.0023 µM (active) | 0.105 µM (active) | 0.0934 µM (active) | 0.148 µM (active) |  |  |  |
| C[C@H]1[C@H](C)CC[C@]2(C(=O)O)CC[C@]3(C)C(=CC[C@@H]4[C@@]5(C)C[C@@H](O)[C@H](O)[C@@](C)(CO)[C@@H]5CC[C@]43C)[C@H]12 | inactive | inactive |  | inactive | inactive |  | inactive | inactive |  | inactive | 104% |
| Nc1ccc(C(=O)c2cc3c(ccc4ccccc43)[nH]2)cc1 | inactive | inactive | 30.3 µM (active) | 6.79 µM (active) | 3.82 µM (active) | 2.7 µM (active) | 1.52 µM (active) |  |  | 2.41 µM (active) |  |
| O=C(NCc1ccc(S(=O)(=O)c2cccc(C(F)(F)F)c2)cc1)c1cnc2[nH]ncc2c1 | inactive | inactive |  | 0.0148 µM (active) | 0.0833 µM (active) | 0.0209 µM (active) | 0.0148 µM (active) | 0.742 µM (active) |  | 0.0263 µM (active) | 110% |
| Cc1ccc(CNc2ncnc3ccc(-c4sc(C)nc4C)cc23)o1 | inactive | inactive |  |  |  |  |  |  | 15.9 µM (active) |  |  |
| CN1CCN(C2CCC(n3cc(-c4ccc(Oc5ccccc5)cc4)c4c(N)ncnc43)CC2)CC1 (stereo not given) | inactive | inactive | 20.9 µM (active) | 13.2 µM (active) | 0.235 µM (active) | 7.42 µM (active) | 9.34 µM (active) | 8.33 µM (active) |  |  |  |
| COc1cc(Nc2ncc(F)c(Nc3ccc4c(n3)N(COP(=O)(O)O)C(=O)C(C)(C)O4)n2)cc(OC)c1OC | inactive | inactive | 13.2 µM (active) | inactive | 0.833 µM (active) | 2.63 µM (active) | 3.72 µM (active) |  |  | 2.09 µM (active) |  |
| COc1cc2ncnc(Nc3cccc(Cl)c3F)c2cc1OC(=O)N1CCN(C)C[C@H]1C | inactive | inactive |  | 13.2 µM (active) | 13.2 µM (active) | inactive | inactive | inactive |  | 16.6 µM (active) | 103% |
| NC(=O)C1CCN(c2ncc(Br)s2)CC1 | inactive | inactive |  |  |  |  |  |  | 4.49 µM (active) |  |  |
| Cc1c(F)ccc(C(=O)Nc2cc([N+](=O)[O-])ccc2N2CCN(C)CC2)c1Cl | inactive | inactive |  | inactive | 3.32 µM (active) | inactive | inactive | inactive |  | inactive | 110% |
| CCC(=O)Nc1cccc(Oc2nc(Nc3ccc(N4CCN(C)CC4)cc3OC)ncc2Cl)c1 | inactive | inactive | 20.9 µM (active) | 14.8 µM (active) | 7.42 µM (active) | inactive | 18.6 µM (active) | 23.5 µM (active) |  | 11.8 µM (active) |  |

| Compound | Potency [1] | Potency [2] | Potency [3] | Potency [4] | Potency [5] | Potency [6] | Potency [7] | Potency [8] | Potency [9] | Potency [10] | viability [3] |
| --- | --- | --- | --- | --- | --- | --- | --- | --- | --- | --- | --- |
| CCCCCCCCCCCCCCCCOCCCOP(=O)(O)COC(CO)Cn1ccc(N)nc1=O (stereo not given) | inactive | inactive |  | 20.9 µM (active) | inactive |  | inactive | inactive |  | inactive | 118% |
| Nc1[nH]nc2nnc(-c3c(-c4ccccc4)nn4ccccc34)cc12 | inactive | inactive |  | 14.8 µM (active) | 10.5 µM (active) | inactive | 18.6 µM (active) | inactive |  |  | 111% |
| O=C1Nc2nc(-c3c(O)cccc3OCC3CC3)cc([C@@H]3CCCNC3)c2CO1 | inactive | inactive | 20.9 µM (active) | 16.6 µM (active) | 5.9 µM (active) |  | 18.6 µM (active) | 18.6 µM (active) |  | 18.6 µM (active) |  |
| COc1ccc(OC)c(-c2nnc3ccc(-c4ccc(OC)c(O[C@@H]5CCOC5)c4)nn23)c1 | inactive | inactive | 8.33 µM (active) | 4.17 µM (active) | 5.25 µM (active) |  | 2.35 µM (active) | 2.35 µM (active) |  | 1.05 µM (active) |  |
| NC[C@@](O)(c1ccc(Cl)cc1)c1ccc(-c2cn[nH]c2)cc1 | inactive | inactive | 7.42 µM (active) | 5.25 µM (active) | 4.68 µM (active) | 9.34 µM (active) | 7.42 µM (active) | 6.61 µM (active) |  | 4.17 µM (active) |  |
| CCCCNc1ncc2c(-c3ccc(F)cc3)nn(CC3CCC(N)CC3)c2n1 (stereo not given) | inactive | inactive | 14.4 µM (active) | 9.1 µM (active) | 0.129 µM (active) | 6.45 µM (active) | 5.74 µM (active) | 5.74 µM (active) |  | 4.56 µM (active) |  |
| C=CC(=O)Nc1ccc2ncnc(Nc3ccc(OCc4cccc(F)c4)c(Cl)c3)c2c1 | inactive | inactive | 10.5 µM (active) | 5.9 µM (active) | 6.61 µM (active) | 7.42 µM (active) | 7.42 µM (active) | 8.33 µM (active) |  | 6.61 µM (active) |  |
| Cc1cc(CN2CCN(c3c(Br)cnc4nc(-c5ccc(N6CCN(C)CC6)cc5)[nH]c34)CC2)no1 | inactive | inactive | 9.34 µM (active) | 8.33 µM (active) | 0.332 µM (active) | 2.63 µM (active) | 5.25 µM (active) | 4.17 µM (active) |  | 1.48 µM (active) |  |
| C=CC(=O)N1CCC(Oc2cc3c(Nc4ccc(Cl)c(Cl)c4F)ncnc3cc2OC)CC1 | inactive | inactive | 20.9 µM (active) | 13.2 µM (active) | 10.5 µM (active) |  |  |  |  | 16.6 µM (active) |  |
| CN(C)c1cccc(N2CCN(c3nn4c(=O)c5ccccc5nc4s3)CC2)c1 | inactive | inactive |  |  |  |  |  |  | 10.1 µM (active) |  |  |
| Cc1cc(-c2nc3cc(F)ccc3s2)ccc1NC(=O)[C@@H](N)CCCCN | inactive | inactive | 13.2 µM (active) | 14.8 µM (active) | 13.2 µM (active) | 14.8 µM (active) | 16.6 µM (active) | 16.6 µM (active) |  | 8.33 µM (active) |  |
| C[C@H]1[C@@H](OC(=O)CCC(=O)O)O[C@@H]2O[C@@]3(C)CC[C@@H]4[C@H](C)CC[C@@H]1[C@@]24OO3 | inactive | inactive | 3.72 µM (active) | 4.17 µM (active) | 1.66 µM (active) | 8.33 µM (active) | 5.25 µM (active) | 9.34 µM (active) |  | 2.95 µM (active) |  |
| COc1cccc(Nc2ncnn3ccc(CN4CC[C@@H](N)[C@H](O)C4)c23)c1 | inactive | inactive |  | 14.8 µM (active) | 0.296 µM (active) |  | 4.68 µM (active) |  |  | 1.32 µM (active) | 90.8% |
| COc1cc(-c2cc(-c3ccc(N4CCNCC4)cc3)cnc2C)cc(OC)c1OC | inactive | inactive |  | 8.33 µM (active) | 10.5 µM (active) |  |  |  |  |  | 104% |
| Cc1nc(-c2cn3c(n2)-c2ccc(-c4cnn(C(C)(C)C(N)=O)c4)cc2OCC3)n(C(C)C)n1 | inactive | inactive | 23.5 µM (active) | 0.742 µM (active) | 5.25 µM (active) | 0.209 µM (active) |  |  |  | 16.6 µM (active) |  |
| COc1ccc(-c2ccc3ncc4c(c3c2)n(-c2ccc(N3CCNCC3)c(C(F)(F)F)c2)c(=O)n4C)cn1 | inactive | inactive | 0.332 µM (active) | 0.235 µM (active) | 0.105 µM (active) | 0.0525 µM (active) | 0.132 µM (active) | 0.118 µM (active) |  | 0.118 µM (active) |  |
| Cc1nnc(C[C@@H]2C=C(c3ccc(Cl)cc3)c3ccccc3-n3c(C)nnc32)o1 | inactive | inactive | 0.662 µM (active) | 0.332 µM (active) | 0.235 µM (active) | 2.09 µM (active) | 3.32 µM (active) | 5.25 µM (active) |  |  |  |
| O=C([C@H](Cc1ccc(O[S+](=O)([O-])c2ccccn2)cc1)N[S+](=O)([O-])c1cccc2cnccc12)N1CCN(c2ccccc2)CC1 | inactive | inactive |  |  |  |  |  |  | 7.98 µM (active) |  |  |
